This is an account of results in PubChem BioAssay (NCATS).

Common to all, as to assay: qHTS profiling for inhibitors of Plasmodium falciparum proliferation (AID 504749); further: nearly all actives have a fitted effect of over 60% in size
What all share (conditions): P. falciparum in erythrocytes, SYBR Green DNA, 72 h; series mostly up to 28.7 µM

One assay relates to N140. In a few lines:
(§1)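 In a 72 h erythrocytic culture (37 C, humidified, 5% CO2) at 2.5% hematocrit and 0.3% starting parasitemia, compounds were tested; SYBR Green I in detergent lysis buffer stained parasite DNA overnight.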

Another assay concerns P93_24. In outline:
as §1

For the next assay, the system named is P94_40. In outline: as §1
A further assay has as its system PAD. In a few lines: as §1
Another assay concerns PC15. In outline:
as §1

Another assay concerns PC26. In outline:
as §1

For the next assay, the system named is PC49. In outline: as §1
The test system of a further assay is SC27B. In outline: as §1
Another assay has as its system TAB109. In outline:
as §1

For a further assay, the system named is TAB113. In outline:
as §1

Results filed as inconclusive are left out. Values without a mark were called inactive. The source made the active and inactive calls. The call rests on the fitted dose curve; in most records, active means well fitted inhibition curve with a large enough effect; inconclusive means small, poorly fitted or top-dose-only effect; inactive means flat fitted curve, though single readings scatter.
Potency means the concentration at half of the fitted maximal effect.

For the compound `COP(=S)(OC)SCN1C(=O)c2ccccc2C1=O`, the Potency entry in the assay on N140, in the assay on P93_24, in the assay with P94_40, with PAD, with PC15 and in the assay on PC26 was “inactive” each time. The Potency entry in the assay on PC49, with SC27B, in the assay with TAB109 and in the assay on TAB113 was “inactive” throughout.
`NC(=O)CS(=O)C(c1ccccc1)c1ccccc1` (centres undefined): the Potency entry in the assay on N140, in the assay with P93_24, in the assay on P94_40, with PAD, in the assay on PC15 and in the assay on PC26 was “inactive” each time. Further, the Potency entry in the assay with PC49, with SC27B, in the assay on TAB109 and in the assay with TAB113 was “inactive” each time.
Consider `CCCC(C)(COC(N)=O)COC(N)=O`, for which the Potency entry with N140, with P93_24, in the assay with P94_40, in the assay on PAD, in the assay on PC15 and with PC26 was “inactive” throughout. In addition, the Potency result with PC49, with SC27B, in the assay with TAB109 and with TAB113 was “inactive” each time.
Regarding `Nc1nc(N)nc(NC2CC2)n1`, the Potency entry with N140, in the assay on P93_24, in the assay with P94_40, in the assay with PAD, with PC15 and in the assay with PC26 was “inactive” throughout. The Potency result in the assay on PC49, with SC27B, in the assay with TAB109 and in the assay with TAB113 was “inactive” throughout.
For `O=C1OC(c2ccc(O)c(S(=O)(=O)O)c2)(c2ccc(O)c(S(=O)(=O)O)c2)c2c(Br)c(Br)c(Br)c(Br)c21`, the Potency entry in the assay with N140, with P93_24, in the assay on P94_40, with PAD, in the assay with PC15 and in the assay on PC26 was “inactive” in each case. For the same compound, the Potency result with PC49, in the assay on SC27B, in the assay on TAB109 and with TAB113 was “inactive” in each case.
On to `CC(C)=CC1C(C(=O)OCN2C(=O)C3=C(CCCC3)C2=O)C1(C)C` (centres undefined), for which the Potency entry in the assay with N140, with P93_24, with P94_40, in the assay on PAD, in the assay with PC15 and in the assay on PC26 was “inactive” throughout. Further, the Potency entry with PC49, with SC27B, with TAB109 and in the assay on TAB113 was “inactive” throughout.
Regarding `CCOC(=O)CC(SP(=S)(OC)OC)C(=O)OCC` (centres undefined), the Potency entry in the assay on N140, in the assay on P93_24, in the assay on P94_40, in the assay with PAD, with PC15 and in the assay on PC26 was “inactive” each time. In addition, the Potency result with PC49, in the assay with SC27B, with TAB109 and in the assay with TAB113 was “inactive” throughout.
For the compound `O=C(O)CCCc1ccc(N(CCCl)CCCl)cc1`, the Potency entry in the assay with N140, in the assay with P93_24, in the assay on P94_40, in the assay on PAD, with PC15 and with PC26 was “inactive” in each case. In addition, the Potency result in the assay on PC49, with SC27B, in the assay on TAB109 and in the assay with TAB113 was “inactive” throughout.
With `O=c1oc2ccccc2c(O)c1Cc1c(O)c2ccccc2oc1=O`, the Potency result in the assay with N140, in the assay with P93_24, with P94_40, in the assay on PAD, in the assay on PC15 and in the assay with PC26 was “inactive” in each case. The Potency entry in the assay on PC49, in the assay with SC27B, with TAB109 and with TAB113 was “inactive” throughout.
`COc1c2c(cc3c1OCO3)CCN(C)C2`: the Potency result with N140, in the assay with P93_24, with P94_40, with PAD, in the assay with PC15 and in the assay with PC26 was “inactive” in each case. Besides, the Potency result in the assay with PC49, in the assay on SC27B, in the assay with TAB109 and in the assay on TAB113 was “inactive” in each case.
For `CCCCCCC(=O)CCCCCC/C=C/C[C@@H](O)[C@H](O)[C@@](N)(CO)C(=O)O`, the Potency entry in the assay with N140, with P93_24, with P94_40, with PAD, in the assay on PC15 and in the assay on PC26 was “inactive” throughout. Besides, the Potency entry in the assay with PC49, in the assay with SC27B, in the assay on TAB109 and in the assay on TAB113 was “inactive” each time.
Regarding `C[C@]12CC[C@@H]3c4ccc(OC(=O)N(CCCl)CCCl)cc4CC[C@H]3[C@@H]1CC[C@@H]2O`, the Potency result in the assay on N140, with P93_24, with P94_40, in the assay on PAD, in the assay with PC15 and in the assay on PC26 was “inactive” in each case. The Potency entry with PC49, in the assay on SC27B, in the assay on TAB109 and in the assay on TAB113 was “inactive” each time.
Regarding `c1ccc2c(c1)sc1ccccc12`, the Potency entry in the assay with N140, in the assay on P93_24, in the assay on P94_40, in the assay with PAD, in the assay with PC15 and with PC26 was “inactive” each time. Besides, the Potency entry with PC49, with SC27B, with TAB109 and in the assay with TAB113 was “inactive” each time.
As to `CN1C(=O)CCS(=O)(=O)C1c1ccc(Cl)cc1` (centres undefined), the Potency entry in the assay on N140, in the assay on P93_24, in the assay with P94_40, with PAD, in the assay on PC15 and with PC26 was “inactive” in each case. Besides, the Potency entry in the assay with PC49, in the assay with SC27B, in the assay with TAB109 and in the assay with TAB113 was “inactive” each time.
On to `O=c1[nH]oc2c1CCNC2`, for which the Potency entry with N140, with P93_24, in the assay on P94_40, with PAD, in the assay on PC15 and in the assay on PC26 was “inactive” each time. In addition, the Potency result in the assay on PC49, in the assay on SC27B, in the assay with TAB109 and in the assay on TAB113 was “inactive” throughout.
As for `Clc1cccc(SC2CCNCC2)n1`, the Potency entry in the assay on N140, in the assay on P93_24, with P94_40, in the assay with PAD, in the assay on PC15 and in the assay with PC26 was “inactive” each time. Moreover, the Potency result with PC49, in the assay on SC27B, in the assay on TAB109 and in the assay on TAB113 was “inactive” throughout.
As to `COP(=S)(OC)Oc1ccc(S(=O)(=O)N(C)C)cc1`, the Potency result in the assay with N140, with P93_24, in the assay with P94_40, in the assay with PAD, with PC15 and with PC26 was “inactive” throughout. For the same compound, the Potency entry in the assay on PC49, in the assay on SC27B, in the assay with TAB109 and in the assay with TAB113 was “inactive” each time.
As for `CN1C(=O)CC(=O)N(c2ccccc2)c2cc(Cl)ccc21`, the Potency result in the assay on N140, in the assay with P93_24, in the assay with P94_40, with PAD, in the assay with PC15 and in the assay on PC26 was “inactive” in each case. Also, the Potency entry in the assay on PC49, with SC27B and in the assay with TAB109 was “inactive” in each case.
Consider `O=C1Nc2ccc(Cl)cc2C(c2ccccc2)=NC1O` (centres undefined), for which the Potency entry in the assay with N140, with P93_24, with P94_40, with PAD, in the assay on PC15 and in the assay on PC26 was “inactive” each time. Further, the Potency result in the assay on PC49, with SC27B, with TAB109 and in the assay with TAB113 was “inactive” each time.
Regarding `Nc1ccccc1C(=O)O`, the Potency entry with N140, in the assay on P93_24, with P94_40, in the assay on PAD, with PC15 and in the assay with PC26 was “inactive” each time. Also, the Potency result in the assay on PC49, in the assay on SC27B, with TAB109 and with TAB113 was “inactive” each time.
On to `CCC1(CC)C(=O)C=CNC1=O`, for which the Potency entry in the assay with N140, in the assay on P93_24, in the assay on P94_40, in the assay with PAD, in the assay with PC15 and in the assay with PC26 was “inactive” throughout. In addition, the Potency result in the assay on PC49, in the assay with SC27B, in the assay with TAB109 and in the assay on TAB113 was “inactive” throughout.
Consider `Clc1ccc2c(c1)C(c1ccccc1)=NCc1nncn1-2`, for which the Potency entry with N140, in the assay with P93_24, in the assay on P94_40, in the assay on PAD, in the assay with PC15 and with PC26 was “inactive” in each case. In addition, the Potency result with PC49, in the assay with SC27B, in the assay with TAB109 and in the assay on TAB113 was “inactive” in each case.
`CN1C(=O)C(O)N=C(c2ccccc2)c2cc(Cl)ccc21` (centres undefined): the Potency entry in the assay with N140, with P93_24, in the assay on P94_40, with PAD, in the assay on PC15 and with PC26 was “inactive” in each case. Also, the Potency result in the assay on PC49, with SC27B, in the assay with TAB109 and in the assay on TAB113 was “inactive” in each case.
In the case of `CN1C[C@H](C(=O)N[C@]2(C)O[C@@]3(O)[C@@H]4CCCN4C(=O)[C@H](Cc4ccccc4)N3C2=O)C=C2c3cccc4[nH]cc(c34)C[C@H]21`, the Potency with N140 was 282 nM (active); in the assay with P93_24 it was 398 nM (active); with P94_40, 251 nM (active); with PAD, 199 nM (active); in the assay with PC15, 794 nM (active); in the assay on PC26, 1690 nM (active). Also, the Potency in the assay with PC49 was 1580 nM (active); in the assay with SC27B it was 708 nM (active); in the assay with TAB109 it was 1120 nM (active); with TAB113, 794 nM (active).
In the case of `Oc1ccc(Cl)cc1`, the Potency result in the assay on N140, in the assay with P93_24, in the assay on P94_40, with PAD, with PC15 and in the assay with PC26 was “inactive” throughout. The Potency entry with PC49, in the assay with SC27B, in the assay with TAB109 and in the assay with TAB113 was “inactive” each time.
On to `CNC(C)(C)Cc1ccccc1`, for which the Potency result in the assay on N140, with P93_24, in the assay with P94_40, in the assay with PAD, in the assay on PC15 and in the assay with PC26 was “inactive” in each case. Besides, the Potency entry with PC49, in the assay with SC27B, with TAB109 and with TAB113 was “inactive” throughout.
